Screening results as filed in PubChem.
In the library only some 1.8% were active in any assay of this set; here they are far more common.
NOD2-RIPK2 inh: NOD2-RIPK2 binding disruptors in cells, primary screen, fluorescence, CHO cells, BLA complementation; Receptor-interacting serine/threonine-protein kinase 2 (Homo sapiens), O43353; CCF4 ratio; inhibition, % at 4.98 µM; 360,000 compounds, 0.38% hits; in the data active = inhibition above about 21%;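 note: 0% = vehicle only and 100% = reference blocker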
Target sequence (O43353 whole entry, looked up): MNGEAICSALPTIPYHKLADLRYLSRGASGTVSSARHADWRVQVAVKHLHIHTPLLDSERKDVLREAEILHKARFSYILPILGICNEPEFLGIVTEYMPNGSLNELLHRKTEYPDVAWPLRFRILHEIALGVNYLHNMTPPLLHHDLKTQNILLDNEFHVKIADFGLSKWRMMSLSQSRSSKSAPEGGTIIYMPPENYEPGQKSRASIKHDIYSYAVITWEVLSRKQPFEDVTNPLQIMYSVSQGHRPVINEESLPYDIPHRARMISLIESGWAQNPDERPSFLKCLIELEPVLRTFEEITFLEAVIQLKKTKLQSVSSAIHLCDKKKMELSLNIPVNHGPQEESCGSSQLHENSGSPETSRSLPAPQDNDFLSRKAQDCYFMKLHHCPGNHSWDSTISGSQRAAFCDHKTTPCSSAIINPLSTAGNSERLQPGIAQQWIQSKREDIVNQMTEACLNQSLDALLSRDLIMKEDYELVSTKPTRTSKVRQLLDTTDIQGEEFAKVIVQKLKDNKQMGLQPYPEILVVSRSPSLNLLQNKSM
Rtt109 HAT inh: inhibitors of C. albicans Rtt109/Vps75 HAT, primary screen, biochemical, ThioGlo CoA-SH fluorescence, plate reader | AID 540336, 2011 | Histone acetyltransferase RTT109 (Candida albicans (strain SC5314 / ATCC MYA-2876)), … | purified Rtt109/Vps75, 4 h | 330,000 compounds, 0.16% hits | inhibition, % at 34.9 µM;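 active = inhibition of at least 50% in every replicate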
TLR9-MyD88 block: inhibitors of TLR9-MyD88 association in cells, primary screen, cell-based, CHO, BLA complementation, fluorescence. AID 504734, 2011. CCF4 FRET ratio. inhibition, % at 4.98 µM. 340,000 compounds, 0.21% hits;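 active = inhibition above the mean over all tested compounds plus 3 SD, cut at about 21% in these data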;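 note: 0% = DMSO only wells and 100% = clavulanate BLA inhibitor control wells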
LANA-H2A inh: blockers of LANA interaction with H2A/H2B – biochemical, FP readout, HTS, primary screen; Protein LANA1 (Human herpesvirus 8 type P (isolate GK18)), Q9QR71; cell-free LANA-H2A/H2B peptide, fluorescence polarization; inhibition, % (test concentration not listed); 320,000 compounds, 0.6% hits; AID 2629, 2010; in the data active = inhibition mostly above about 10%, no sharp cut-off; inactive = mostly below about 6.7%
m5-HT2A agonist: mouse Htr2a agonists via beta-arrestin recruitment, primary screen, cell-based, luminescence. activation, % at 7.6 µM. 360,000 compounds, 0.66% hits. 5-hydroxytryptamine receptor 2A (Mus musculus), P35363. CHO-K1 mHTR2A beta-arrestin complementation; percent of 30 µM serotonin response;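 active = activation above a run cutoff, the mean activation of all tested compounds plus 3 SD, cut at about 14% in these data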;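 note: 0% = plate median of compound wells and 100% = 30 µM serotonin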
TLR4-MyD88 BLA: inhibitors of TLR4-MyD88 association in cells, primary screen, cell-based, HeLa CL3-4, BLA complementation, FRET ratio | HeLa CL3-4 TLR4/MyD88 BLA complementation | inhibition, % at 8.4 µM | 200,000 compounds, 0.18% hits | AID 861, 2007; in the data active = inhibition above about 25%;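 note: 0% = vehicle and 100% = reference inhibitor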
NOD2 RIPK2 conf: NOD2-RIPK2 binding disruptors, retest, confirmation, fluorescence, CHO cells, BLA complementation, triplicate. 1,200 compounds, 70% hits. CCF4 FRET. AID 624370, 2012. inhibition, % at 4.98 µM. shares compounds with NOD2-RIPK2 inh;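 active = mean inhibition across replicates above a set limit taken from the earlier primary screen, cut at about 21% in these data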;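 note: 0% = DMSO-only wells and the high end = clavulanate BLA-blocked wells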
NOD2 BLA counter: hits BLA reporter in NOD2-RIPK2 inhibitor counterscreen; inhibition, % at 4.98 µM; shares compounds with NOD2-RIPK2 inh; 1,200 compounds, 57% hits; CHO BLA reporter, CCF4 FRET ratio;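 active = mean inhibition above the low-control mean inhibition plus three low-control SD, cut at about 11% in these data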;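 note: 0% = DMSO only wells and 100% = clavulanate high control wells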
* marks the source's active call; other numbers are inactive results; . = not tested or not shown; ! = not active in a repeat.

SMILES | NOD2-RIPK2 inh | Rtt109 HAT inh | TLR9-MyD88 block | LANA-H2A inh | m5-HT2A agonist | TLR4-MyD88 BLA | NOD2 RIPK2 conf | NOD2 BLA counter
CCOc1ccccc1Nc1cc2n(c(=O)n1)CCc1cc(OC)c(OC)cc1-2 | -11.2 | . | -9.1 | -4.9 | -5.6 | . | . | .
O=C1N=C(N2CCOCC2)S/C1=C/c1ccc(-c2ccc(F)cc2)o1 | -1.6 | . | -7.8 | -4.9 | 10.8 | 0.2 | . | .
OC[C@@H]1[C@@H](c2ccc(F)cc2)C(c2cccc(Cl)c2)=NN1c1ccccc1 | 29.4* | -11.2 | 1.8 | . | -0.3 | . | 29.5* | 53.7*
Nc1nnc(CCS(=O)(=O)c2cc(Cl)ccc2Cl)s1 | -5.6 | -13.1 | -6.4 | -2.6 | 9.1 | -4.0 | . | .
CCCn1c(N)c(C(=O)CN(C)CC(=O)Nc2ccccc2C(F)(F)F)c(=O)[nH]c1=O | -11.4 | -7.9 | -0.5 | . | 2.0 | . | . | .
O=C(c1cccc(F)c1)N1CCN(S(=O)(=O)c2ccccc2)CC1 | -7.3 | -6.4 | 5.0 | -2.9 | -0.9 | -6.7 | . | .
COc1ccc(C(=O)C2CCCN(Cc3cn[nH]c3-c3ccccc3)C2)cc1OC (stereo unspecified) | 2.6 | 0.5 | -0.3 | 4.8 | -3.6 | -8.5 | . | .
Cc1ccc(C(=O)Nc2c(-c3ccc(Cl)cc3)[nH][nH]c2=O)cc1 | 6.5 | . | . | . | 2.8 | . | . | .
COc1ccc(C(=O)C(CN2CCOCC2)c2ccccc2)cc1F (stereo unspecified) | 58.3* | 10.0 | 3.7 | . | 3.0 | -2.6 | -4.2 | -5.2
CCCCNc1c(-c2ccc(OC)c(SC3CCCCC3)c2)nc2ccc(C)cn12 | 52.5*! | 9.5 | -7.1 | . | 11.4 | . | 20.3 | 10.1
COC(=O)c1cc(-c2ccc(C)o2)nc2ccccc12 | -6.6 | 7.3 | -11.2 | -5.2 | 2.0 | 10.2 | . | .
C[C@H]1CN([C@@H](C)CO)S(=O)(=O)c2ccc(Br)cc2O[C@@H]1CN(C)C(=O)C1CCOCC1 | -2.8 | . | 6.3 | . | -4.8 | . | . | .
O=[N+]([O-])c1ccc(CN2CCN(c3ncccn3)CC2)cc1 | 0.8 | 3.3 | 8.0 | -5.5 | 12.3 | . | . | .
Cc1ccc(C)c(S(=O)(=O)NCc2ccc(C(=O)N3CCN(c4ccccc4)CC3)cc2)c1 | 0.3 | 28.8 | -5.3 | 2.7 | 4.2 | . | . | .
Nc1ccn([C@@H]2O[C@H](C(=O)N[C@H](CO)Cc3ccccc3)[C@@H](O)[C@H]2O)c(=O)n1 | -8.2 | . | . | . | 9.3 | . | . | .
COc1ccc(NC(=O)C(c2ccc(C#N)cc2)n2c(=O)c(-c3cc4ccccc4[nH]3)nc3ccccc32)cc1 (stereo unspecified) | 56.5* | . | . | . | 2.9 | . | 54.5* | 72.0*
Fc1ccc(-[n+]2nc(Nc3ccccc3)sc2-c2c(Cl)cccc2Cl)cc1 | 52.7* | 2.3 | 18.1 | 3.9 | -9.3 | . | 42.1* | 15.8*
O=C(NCc1ccc(F)cc1F)[C@@H]1CCCN1C(=O)[C@@H]1CCCN1C(=O)c1cccs1 | 1.5 | . | . | . | 0.2 | . | . | .
COc1ccccc1-c1cc(C(F)(F)F)nc(S(C)(=O)=O)n1 | 24.9* | -0.1 | 26.2* | 0.5 | 3.6 | 20.0 | 41.0* | 6.5
O=C(Cn1ncc(Cl)c(Cl)c1=O)N1CCN(S(=O)(=O)c2ccc3ccccc3c2)CC1 | 49.9* | -0.7 | 11.3 | 2.9 | -1.1 | 18.8 | 67.7* | 14.7*
O=C(Cn1ncc(Cl)c(Cl)c1=O)NC(=O)NC1CCCCC1 | 28.1* | -15.2 | 5.5 | -3.8 | -3.5 | . | 46.7* | 8.4
O=[N+]([O-])/C=C\c1ccc(N2CCOCC2)cc1 | 44.8* | 2.1 | 5.3 | 2.4 | -5.8 | . | 43.0* | -4.8
O=S1(=O)C=C[C@@H](COCc2ccccc2)N1Cc1ccc(Br)cc1 | -11.0 | . | . | . | -0.5 | . | . | .
CCN(CC(=O)Nc1c(F)cccc1F)C(=O)c1cc(S(=O)(=O)N(CC)CC)ccc1N1CCCCC1 | -2.4 | 11.5 | 4.6 | -1.5 | 0.4 | . | . | .
